Screening results as filed in PubChem BioAssay.
In the library only some 3.6% were active in any assay of this set; here they are far more common.
CendR NRP1 mod – NRP-1/CendR interaction modulation | O14786 | FAM-RPARPAR peptide binding to NRP-1, fluorescence polarization | inhibition, % at 25 µM | hit rate 0.85% among 360,000 | AID 602438;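 active = inhibition or corrected inhibition above about 18%, plus a signal ratio from 0.5 to 1.5, limit read from the data, passing the limit was not always enough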
Target sequence (O14786 whole entry, looked up): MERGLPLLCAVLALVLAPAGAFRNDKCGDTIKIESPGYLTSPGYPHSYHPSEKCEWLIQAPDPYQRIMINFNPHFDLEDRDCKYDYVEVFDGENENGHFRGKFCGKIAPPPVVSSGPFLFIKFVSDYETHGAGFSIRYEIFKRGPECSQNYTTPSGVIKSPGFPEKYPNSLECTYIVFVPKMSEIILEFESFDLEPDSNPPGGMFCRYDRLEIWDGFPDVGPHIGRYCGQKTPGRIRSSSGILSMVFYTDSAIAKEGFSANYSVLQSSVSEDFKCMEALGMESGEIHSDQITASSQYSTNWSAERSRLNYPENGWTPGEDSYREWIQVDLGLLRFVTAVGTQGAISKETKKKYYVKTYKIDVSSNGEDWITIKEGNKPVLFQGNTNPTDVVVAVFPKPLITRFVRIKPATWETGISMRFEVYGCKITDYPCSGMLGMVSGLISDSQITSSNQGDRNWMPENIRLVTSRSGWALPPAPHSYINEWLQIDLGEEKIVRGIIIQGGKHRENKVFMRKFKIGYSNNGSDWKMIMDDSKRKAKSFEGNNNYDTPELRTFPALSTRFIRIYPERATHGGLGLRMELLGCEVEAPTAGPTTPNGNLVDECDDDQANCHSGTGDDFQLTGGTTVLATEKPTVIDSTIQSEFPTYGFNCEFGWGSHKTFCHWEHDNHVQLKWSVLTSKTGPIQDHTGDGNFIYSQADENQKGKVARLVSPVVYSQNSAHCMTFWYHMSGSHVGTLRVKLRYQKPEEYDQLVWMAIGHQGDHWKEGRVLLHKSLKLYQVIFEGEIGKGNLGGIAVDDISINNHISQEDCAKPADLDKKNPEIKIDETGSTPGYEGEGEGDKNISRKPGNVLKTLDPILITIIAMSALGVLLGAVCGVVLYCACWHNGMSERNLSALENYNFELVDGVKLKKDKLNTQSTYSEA
CRFR2-BP antag – CRF-BP/CRF-R2 complex antagonism; AID 588475; HEK293 CRF-R2/CRF-BP, CRF-induced calcium fluorescence; inhibition, % at 11.8 µM; hit rate 0.59% among 350,000;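 active = inhibition of the ligand-induced calcium signal above about 50% at the single tested concentration, limit read from the data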
FAS TE block – inhibitors of human fatty acid synthase thioesterase domain; recombinant FAS-TE, OMFH fluorogenic substrate, fluorescence endpoint; inhibition, % at 15 µM; hit rate 0.67% among 360,000;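 active = compounds whose normalised, plate-corrected inhibition of enzyme fluorescence in the single-dose primary screen is 50% or more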
Myeloid diff MLP – myeloid differentiation induction; hit rate 1% among 360,000; AID 624256; calls only at 10 µM; ER-HoxA9 myeloid progenitors, lysozyme-GFP differentiation, flow cytometry;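 active = normalized GFP-positive differentiation at or above the plate's own cutoff, the solvent-only control mean plus 3 SD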;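 note: cells exposed to compound for four days before flow analysis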
NadD inh – inhibitors of Staphylococcus aureus NadD. purified NadD enzyme, colorimetric absorbance read-out. inhibition, % at 20 µM. hit rate 0.78% among 360,000. AID 602399; in the data active = inhibition above about 26%
Hits are given with their value; n = inactive; u = inconclusive; x = not tested or not shown; + = active, no number.

SMILES | CendR NRP1 mod | CRFR2-BP antag | FAS TE block | Myeloid diff MLP | NadD inh
COc1cc(OC)c2c(O)c3c(c(-c4c5c(c(O)c6c(OC)cc(OC)cc46)CO[C@@H](C)[C@H]5O)c2c1)[C@H](O)[C@H](C)OC3 | n | n | n | n | 50
CCc1ccc(NC(=S)N2CCN(C)CC2)cc1 | 21 | n | n | n | n
CN(Cc1ccco1)C(=O)CSc1nc(C2CC2)n(-c2ccccc2)n1 | n | n | n | n | n
CC(=O)NC(Cc1ccc(F)c(F)c1)C(=O)NC1CCN(C(=O)c2ccc(Cl)cc2)CC1 (stereo not drawn) | n | n | n | n | n
C=CCn1c(SCC(=O)O)nc2sc(CC)cc2c1=O | 26 | n | n | n | n
CC(=O)N1CCN(C(=S)c2ccc([N+](=O)[O-])cc2)CC1 | 18 | n | n | n | n
Cc1cccc(CN2CCN([C@H]3CS(=O)(=O)N[C@@H]3COCc3ccccc3)CC2)c1 | 25.5 | x | n | n | n
O=C(CSc1ccc(-c2ccc(F)cc2)nn1)NC1CCCCC1 | 19 | n | n | x | n
CCCCOC(=O)CSc1nc(N)c(C#N)c(-c2ccc(OCC)cc2)c1C#N | n | n | n | n | n
COc1ccc(/C=C2\C(=O)N(Cc3ccc(F)cc3)CC(=O)N2Cc2ccccc2)cc1 | n | n | n | n | n
CC1(c2ccc3noc(-c4ccc(F)cc4)c3c2)OCCO1 | 27 | n | n | n | n
Nc1ccc(CCn2ccnc2)cc1 | n | n | n | n | 34
CC1CN(C(=O)c2ccc(CNS(=O)(=O)c3cccc(Cl)c3)cc2)CC(C)O1 (stereo not drawn) | 28.5 | n | n | n | n
CN(c1ccccc1)S(=O)(=O)c1ccc(Cl)c(C(=O)Nc2nc3ccccc3[nH]2)c1 | n | n | n | n | n
Cc1cc(C)c(OCCNC(=O)c2ccccc2Sc2ccccc2C#N)c(C)c1 | n | n | n | n | n
CCc1nnc(NC(=O)CCc2ccccc2OC)s1 | n | n | n | + | n
O=C(CNC(=O)c1ccccc1F)OC(C(=O)Nc1cc(C(F)(F)F)ccc1Cl)c1ccccc1 (stereo not drawn) | n | n | n | n | n
CC(C)CNC(=O)COC(=O)c1ccccc1SCC(=O)NCC(C)C | n | n | n | n | n
COc1ccc(CCC(=O)OCc2csc(CC(=O)Nc3ccccc3C)n2)cc1 | n | n | n | + | n
O=C(NCc1ccc(OC(F)(F)F)cc1)c1cccc2c1C(=O)c1ccc(N3CCCC3)cc1S2(=O)=O | n | n | n | + | n
COc1cccc(CC(NC(C)=O)C(=O)NC2CCN(C(=O)c3ccc(Cl)cc3)CC2)c1 (stereo not drawn) | 19 | n | n | n | n
COC(=O)c1ccccc1NC(=O)Nc1cc(C)ccn1 | n | n | n | n | n
CC(=O)C1(O)CCC2C3CC(C)C4=CC(=O)C=CC4(C)C3(F)C(O)CC21C (stereo not drawn) | n | 78.9 | n | x | n
CCOC(=O)c1sc(NC(=O)CSc2n[nH]c(-c3ccncc3)n2)c(C#N)c1C | n | 70 | n | n | n
CC1(C)Cc2c(cnn2-c2ccccc2)C(NC(=O)c2ccoc2)C1 (stereo not drawn) | n | n | n | n | n
SMILES | CendR NRP1 mod | CRFR2-BP antag | FAS TE block | Myeloid diff MLP | NadD inh
CC(C)(C)c1ccc(NC(=O)c2cc(C3CCCN(S(=O)(=O)c4cccc5cccnc45)C3)on2)cc1 (stereo not drawn) | n | x | n | n | n
COC(=O)c1c(C(=O)OC)c(-c2cccc(C)c2)n2c1CS(=O)(=O)C2 | n | n | n | n | n
C[C@H]1NC(=O)[C@]2(C)[C@@H](c3ccccc3)[C@H]3COc4ccccc4[C@@H]3N2C1=O | n | n | n | n | n
OC(CN1CCN(c2ccccc2Cl)CC1)c1ccccc1 (stereo not drawn) | n | n | n | n | n
COC(=O)c1ccc(NC(=O)COC(=O)CSc2nc(C)cc(C)n2)cc1 | n | 52 | n | n | n
CC1(C(=O)NCc2ccccc2)CCC(=O)N1CCc1c[nH]c2ccccc12 (stereo not drawn) | 24 | x | n | n | n
CCCn1c(SCC(=O)c2c[nH]c3ccccc23)nnc1-c1ccncc1 | n | n | n | + | n
Cc1cc(C)nc(SCc2cn3c(C)cccc3n2)n1 | n | n | n | n | n
CCCCN(C(=O)c1ccc(C)o1)c1c(N)n(CC(C)C)c(=O)[nH]c1=O | n | n | n | n | n
O=C(C[n+]1ccc(C(=O)NCc2ccccc2)cc1)c1ccc2c(c1)OCCO2 | n | n | n | n | n
CC[C@]12c3[nH]c4ccccc4c3CCN1C(=O)C(CC(=O)NCCCn1ccnc1)C[C@@H]2C(=O)N1CCN(C(=O)C2CC2)CC1 (stereo partly drawn) | n | n | n | + | n
CCCCCc1c(-c2cccc(OC)c2)ncn1CCc1ccccc1OC | n | x | n | n | n
O=C(Cn1c(=O)oc2cc(S(=O)(=O)N3CCCC3)ccc21)Nc1ccccn1 | n | x | n | n | n
N#Cc1ccc(C(=O)N2CCCCC2c2cc(C(=O)NCc3ccccc3)no2)cc1 (stereo not drawn) | n | x | n | n | n
COc1ccc(C(=O)NCC(=O)OC2CCCCC2=O)cc1 (stereo not drawn) | n | n | n | n | n
CSc1ncnc2c1ncn2CCCNCC1CCCO1 (stereo not drawn) | n | n | n | n | n
CSc1c(C#N)sc(=S)n1-c1ccc(C)cc1 | n | 56 | n | n | n
CCCCCn1c(=O)[nH]c2cc(C(=O)NCCCN3CCC(C)CC3)ccc2c1=O | 28 | n | n | n | n
CCOC(=O)N1CCC(Nc2c(N3CCN(c4cccc(C(F)(F)F)c4)CC3)c(=O)c2=O)CC1 | n | n | n | n | n
CC(=O)c1ccc(NC(=O)CN2C(=O)/C(=C/C=C/c3ccccc3)SC2=S)cc1 | n | n | n | n | 36
COc1ccc(/C=C/C(=O)N(C)Cc2cccs2)cc1S(=O)(=O)N1CCOCC1 | 35 | n | n | n | n
Cc1ccc2[nH]c(CSc3ccccc3)cc(=O)c2c1 | n | n | n | n | n
CCOc1ccc(NC(=O)CN2CCc3cc4c(cc3C2)OCCCO4)cc1OCC | n | n | n | n | n
O=C(CNC(=O)c1ccccc1)OCc1ccc([N+](=O)[O-])cc1 | n | n | n | n | n
Cc1cc(C)c(C)c(S(=O)(=O)N2CCN(C(=O)c3cc(=O)[nH]c4ccccc34)CC2)c1C | n | n | n | + | n
SMILES | CendR NRP1 mod | CRFR2-BP antag | FAS TE block | Myeloid diff MLP | NadD inh
COc1ccc(C)cc1S(=O)(=O)N1CCCCC1 | n | n | n | n | n
Cn1c(N)c(C(=O)COC(=O)/C=C/c2ccccc2)c(=O)n(C)c1=O | n | n | n | n | n
S=C(c1cn(Cc2ccccc2)c2ccccc12)N1CCOCC1 | n | n | n | n | n
CC(NCC(=O)Nc1ccccc1C(=O)NC1CC1)c1ccc(Cl)cc1 (stereo not drawn) | n | n | n | n | n
COc1ccc(Br)cc1/C=N/NC(=O)c1ccc(COc2ccc3c(c2)CCC3)o1 | n | n | n | + | n
O=C(C[C@H]1C/C=C\CCCC(=O)OC[C@H]2CCCN2C1=O)NCCO | n | n | n | n | n
N=C1/C(=C/c2ccc(OCc3ccccc3F)cc2)C(=O)N=C2SC(CC(=O)N3CCOCC3)=NN12 | n | n | n | u | 33.2
O=C(N/N=C/c1ccc2ccccc2c1)c1ccc(COc2ccc3c(c2)CCC3)o1 | n | n | n | n | n
